Screening results: PubChem, National Center for Advancing Translational Sciences (NCATS)
The full list was thinned out, with hits kept by preference.
CHX counter = counter-screen for Shiga toxin inhibitors: cycloheximide protein synthesis inhibition; cell reporter, cycloheximide protein synthesis inhibition counterscreen; max response, %; 300,000 tested, 12% active; AID 2314; in the data active means max response mostly above about 13%, no sharp cut-off; inactive means mostly below about 14%; further: read at 38.3 µM for the half of the compounds with a filed dose; 0% is about no effect
Lassa entry inh = inhibitors of Lassa virus binding or cell entry | Lassa virus pseudotype entry inhibition, cell reporter | Potency, µM (highest dose often 37.9 µM), for inactives: top-dose activity change, negative = inhibition, most hits filed as inhibitors | 300,000 tested, 1.2% active | AID 540256; calls by dose curve; tested in HEK293 cells; further: potency means the concentration at half of the fitted maximal effect; on the % scale 0 is the no-effect control and ±100 the full control effect; nearly all actives have a fitted effect of over 50% in size
AMA1-RON2 inh = disrupts binding of P. falciparum AMA1 to RON2 | AlphaScreen AMA1-biotinylated RON2 peptide binding | Potency, µM (top dose mostly 58.2 µM), for the others: at the highest dose activity change, negative = inhibition, usual class: inhibitors | 360,000 tested, 0.2% active | AID 720542; active means well fitted inhibition curve with a large enough effect; inconclusive means small, poorly fitted or top-dose-only effect; inactive means no such curve, though single readings can be large or run the other way;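 further: potency means the concentration at half of the fitted maximal effect; 0% = vehicle wells and -100% = peptide control; nearly all actives have a fitted effect of over 45% in size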
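AMA1 (3D7) with his tag at 25 nM final met compounds first, then biotinylated RON2 peptide at 25 nM; detection used donor plus acceptor beads, 10 µg/mL apiece, read by AlphaScreen after 30 min at room temperature.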
MARV entry inh = inhibitors of Marburg virus binding or cell entry. 300,000 tested, 1.8% active. Potency, µM (doses to about 37.8 µM), inactives show at the highest dose activity change, negative = inhibition, usual class: inhibitors. Marburg virus pseudotyped entry inhibition, cell reporter. AID 540276; calls by dose curve; tested in HEK293 cells; further: potency means the concentration at half of the fitted maximal effect; on the % scale 0 is the no-effect control and ±100 the full control effect
Shiga toxin inh = inhibitors of Shiga toxin in Vero cells; 290,000 tested, 9.2% active; inhibition, % at 38.7 µM; Vero cells, Shiga toxin protein synthesis inhibition reporter; AID 2315; in the data active means inhibition mostly above about 28%, no sharp cut-off; inactive means mostly below about 43%; further: 0% is about no effect
* marks the source's active call; other numbers are inactive results; ? = inconclusive; . = no result given; [ ] = another dose, or the depositor's remark.

SMILES	CHX counter	Lassa entry inh	AMA1-RON2 inh	MARV entry inh	Shiga toxin inh
CCN(Cc1ccccc1)C(=O)CCc1nnc(CCCc2ccccc2)o1	22.3*	?	6.5%	?	57.2*
COC(=O)C1=C[C@@H](C(=O)OC)[C@@H]2C3=C(C(=O)C2(C)C)[C@H](c2ccccc2)[C@@H]2C(=O)N(c4ccccc4)C(=O)[C@@H]2[C@@H]3C1	-3.1	.	.	.	-9.0
C[C@@H]1CN([C@H](C)CO)C(=O)CCCn2nncc2CO[C@@H]1CN(C)S(=O)(=O)c1ccccc1	.	.	12.8%	.	.
O=C(OCC1COc2ccccc2O1)c1c(F)cccc1F (stereo not given)	21.2*	13.4%	16.2%	12.9%	51.0
Cc1scc(C(=O)N/N=C/c2ccsc2)c1C	83.6*	?	11.7%	?	52.1*
COc1ccc(NC(=O)C(CC(=O)O)Cc2ccc(Cl)cc2)cc1 (stereo not given)	0.2	.	-4.9%	.	.
CCOC(=O)CN(C)C(=O)CCc1nnc(-c2ccsc2)o1	-3.4	-29.6%[46.1 µM]	-9.3%	?	-7.4
CN(C)c1ccc(N=Nc2nccs2)cc1	.	.	11.2µM*	.	.
CN(C)CCN(C(=O)c1ccc2ccccc2c1)c1nc2cc3c(cc2s1)OCCO3	39.1*	-29.5%	-14.6%	?	81.9*
COCC1CCN(C(=O)c2ccc3oc(C(C)C)nc3c2)C1 (stereo not given)	.	.	-2.7%	.	.
COc1ccc(CCNc2cc(C)nc3c(-c4ccccc4OC)cnn23)cc1OC	10.7	-8.1%[46.1 µM]	52.4%	11.2µM*	-10.0
Cc1cc(C)n(C(=O)c2c([N+](=O)[O-])c(C)nn2C)n1	1.3	-18.0%	3.0%	19.1%	-2.5
COc1ccccc1C1CC(=O)Nc2cc3c(cc21)OCCO3 (stereo not given)	-4.1	?	-1.4%	2.06µM*	-37.3
COc1ccc(CCNC(=O)COc2cc(O)c3c(c2)OC(C)(C)CC3=O)cc1OC	-1.7	.	-12.9%	.	-4.7
O=S(=O)(c1ccccc1)N(CC1CO1)c1cc(Cl)ccc1Cl (stereo not given)	-1.7	-6.6%	-11.2%	?	2.5
CC(c1nccs1)N(C)C(=O)c1cn(Cc2cccc3ccccc23)nn1 (stereo not given)	40.3*	.	-2.9%	.	123.2*
COc1cc(NC(=O)C/C(C)=N/NC(=O)c2ccccn2)c(OC)cc1Cl	43.6*	?	41.9%	?	71.6*
Cc1ccc(/C=N/NC(=O)c2ccc3ccccc3c2)s1	27.8*	.	6.2%	.	46.5*
O=C(Nc1ccccc1)c1ccc(=O)n(Cc2cccc(Cl)c2)c1	-2.1	3.3%	-6.4%	?	-7.9
CN(C)c1ccc(CC2C(=O)Nc3ccccc32)cc1 (stereo not given)	21.8*	-8.6%	?	24.6%[46.1 µM]	49.9*
O=C(O)c1ccc(N/N=C/c2ccc3nccnc3c2)cc1	-5.8	.	4.3%	.	-22.8
Cc1nnc(SCC(=O)Nc2ccc(-c3nc4ccccc4s3)cc2)s1	65.0*	10µM*	-2.3%[2.32 µM]	?	38.2*
CC(=O)c1ccc(NS(=O)(=O)c2cccc(C)c2)cc1	35.5*	8.9%	-0.5%	?	88.6*
CN1C[C@@H](CO)O[C@@H](n2cnc3c(N4CCOCC4)ncnc32)C1	.	.	4.1%	.	.
Cc1cc2nc(N)sc2cc1C	41.2*	?	-0.5%	-25.6%	49.4*
SMILES	CHX counter	Lassa entry inh	AMA1-RON2 inh	MARV entry inh	Shiga toxin inh
COCCC1CCCCN1C(=O)c1cc(COc2cccc(C(C)=O)c2)on1 (stereo not given)	33.6*	3.9%[46.1 µM]	-0.3%	-27.6%[46.1 µM]	76.3*
Cc1ccc(NC(=O)C2CCCN(S(=O)(=O)c3ccc(F)cc3)C2)cc1 (stereo not given)	.	?	.	-12.7%[46.1 µM]	.
N/C(Cc1ccccc1)=N\OC(=O)c1cccc2ccccc12	28.7*	?	72.1%	?	63.9*
Cc1cc(C)cc(NC(=O)c2cc(S(=O)(=O)N3CCOCC3)cn2C)c1	.	-0.7%[46.1 µM]	.	.	.
O=C(NC(Cc1ccccc1)c1nc2ccccc2[nH]1)c1cccc([N+](=O)[O-])c1 (stereo not given)	8.6	?	-3.4%	?	8.1
COc1cc(Cl)c(CN2CCCC(CO)(Cc3ccccc3F)C2)cc1OC (stereo not given)	-2.0	?	-4.1%	2.82µM*	-5.5
COc1ccc(NC(=O)C2CCN(C(=O)[C@@H]3Cc4ccccc4CN3)CC2)cc1	33.3*	.	-11.3%	.	13.0
C=CCc1cccc(C2Nc3ccccc3C(=O)N2O)c1O (stereo not given)	0.7	-0.7%	91.8%	12.6%	-4.6
COc1ccc2c(c1)cc1c(=O)n(CC(=O)NCCc3ccccc3)nc(C)n12	.	.	.	6.4%[46.1 µM]	.
O=C(N/N=C/c1cccnc1)c1cccc(NC(=O)c2cccc(Br)c2)c1	14.2	6.1%	11.6%	2.4%[46.1 µM]	11.4
CCOc1ccc(-c2cc(C(=O)N3CCN(c4ccccn4)CC3)c3ccccc3n2)cc1	35.2*	?	-7.8%	?	53.9*
CCS(=O)(=O)N1Cc2ccccc2CC1C(=O)Nc1cccc(C)c1 (stereo not given)	37.3*	.	11.2%	.	120.1*
O=[N+]([O-])c1cccc(NC(=S)Nc2nc(-c3ccccc3Cl)cs2)c1	32.8*	?	62.6%	?	74.7*
CC(OC(=O)c1ccc2ncsc2c1)C(=O)Nc1cccc(Cl)c1 (stereo not given)	.	.	-8.6%	.	.
O=C(Nc1cccc(Br)c1)c1ccc2c(c1)SC1=NS(=O)(=O)CCN12	.	.	9.5%	.	.
Cc1ccc(NC(=S)N=Nc2c(O)[nH]c3ccccc23)cc1	22.2*	?	69.4%	?	52.6*
CCn1cc(C(=O)N2CCCCC2)c(=O)c2cc(S(=O)(=O)N3CCC(C)CC3)ccc21	22.8*	-12.8%	-3.5%	7.3%	9.7
COC(=O)c1sc(-c2ccc(Cl)cc2)cc1NC(=O)CSCC(=O)O	-2.3	.	-1.8%	.	0.9
CCOc1ccccc1NC(=O)[C@@H](NC(=O)c1cccc(S(=O)(=O)N2CCOCC2)c1)C(C)C	2.2	6.5%[46.1 µM]	12.4%	19.5%[46.1 µM]	26.6
Fc1ccc(Nc2c(-c3c[nH]c4ccccc34)nc3ccccn23)cc1	.	4.5%[46.1 µM]	.	?	.
C=CCOc1ccc(C(c2c(O)nc(SC)[nH]c2=O)c2c(O)nc(SC)[nH]c2=O)cc1	.	0.3%[46.1 µM]	-8.1%	-8.9%[46.1 µM]	.
Cc1ccc(N/N=C/c2cccnc2)cc1	53.4*	?	-12.0%	?	84.0*
COc1ccccc1Oc1ccc(-c2cnc3ccccc3n2)cc1[N+](=O)[O-]	61.6*	?	-19.8%	?	72.9*
CCCCSc1ncc(C(=O)OCC)c(N)n1	46.2*	?	-8.0%	?	67.8*
CCc1ccccc1NC(=O)C1CCN(C2=NS(=O)(=O)C(c3ccc(C)c(C)c3)=C2C)CC1	.	-2.6%[46.1 µM]	.	.	.
SMILES	CHX counter	Lassa entry inh	AMA1-RON2 inh	MARV entry inh	Shiga toxin inh
CC(=O)c1ccc(NC(=O)CSc2nccn2C)cc1	11.0*	.	0.7%	.	65.6*
CCOC(=O)c1ccccc1NC(=O)Cn1cc(C(=O)c2cccc(OC)c2)c(=O)c2ccc(C)nc21	.	-15.3%[46.1 µM]	.	.	.
Cc1ccccc1C(=O)N[C@H](C(=O)OCC(=O)NC1CC1)C(C)C	.	.	19.3%	.	.
O=C(c1cccc2ccccc12)C1CCCN(C(=O)CCc2cnccn2)C1 (stereo not given)	15.1*	-13.5%[46.1 µM]	-9.7%	8.1%[46.1 µM]	14.5
OC(c1ccc(F)c(F)c1)c1ncc(-c2cccc(C(F)(F)F)c2)[nH]1 (stereo not given)	.	.	-14.5%	.	.
CCOc1ccccc1NC(=O)Cn1c(=O)n(Cc2nc(C)no2)c(=O)c2ccccc21	.	-5.8%[46.1 µM]	.	.	.
CC1(C)Cc2c(cnn2-c2cccc(F)c2)C(NC(=O)CCc2cnccn2)C1 (stereo not given)	41.0*	.	3.1%	.	19.2
